In the library only some 22% were active in any assay of this set; here they are far more common.
CYP2C19 act: increases human CYP2C19 enzyme activity; recombinant CYP2C19, luciferin-H EGE luminescence; active compounds read high; 0 = fully inhibited enzyme, 1 = untreated enzyme; 96,000 tested, under 10 active; AID 1025; activation factor at 5 µM; P33261;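 active = activation factor of at least 2 at 5 µM in the primary screen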
Target sequence (P33261 whole entry, looked up): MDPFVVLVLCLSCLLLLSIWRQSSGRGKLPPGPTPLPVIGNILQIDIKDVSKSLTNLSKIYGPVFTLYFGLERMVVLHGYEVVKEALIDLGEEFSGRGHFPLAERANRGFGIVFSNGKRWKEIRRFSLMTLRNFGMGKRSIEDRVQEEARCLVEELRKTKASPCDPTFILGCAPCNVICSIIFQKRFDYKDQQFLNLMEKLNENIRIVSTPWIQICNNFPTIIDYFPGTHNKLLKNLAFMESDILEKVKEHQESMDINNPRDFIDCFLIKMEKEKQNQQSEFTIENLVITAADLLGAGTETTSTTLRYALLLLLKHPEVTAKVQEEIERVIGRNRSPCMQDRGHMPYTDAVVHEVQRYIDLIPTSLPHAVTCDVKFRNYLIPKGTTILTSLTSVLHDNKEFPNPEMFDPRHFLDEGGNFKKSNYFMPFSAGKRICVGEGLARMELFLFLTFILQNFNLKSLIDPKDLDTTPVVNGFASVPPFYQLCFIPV
Measles CPE: protection of cells from measles virus | Measles virus-infected cells, CPE protection, absorbance | protection (pct of control), % at 4 µM | 140,000 compounds, 1.5% hits | AID 841; in the data active = protection mostly above about 24%, no sharp cut-off; inactive = mostly below about 26%
CYP2C9 inh: inhibitors of human CYP2C9 | inhibition, % at 5 µM | P11712 | CYP2C9 Supersomes, luciferin-H conversion, luminescence | 96,000 compounds, 20% hits;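 active = blocking of liver enzyme CYP2C9 beyond about 50% at 5 µM, limit read from the data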
CYP2C19 inh: blocks human cytochrome P450 2C19. P33261. CYP2C19 Supersomes, luciferin-H EGE luminescence, 30 min. inhibition, % at 5 µM. 96,000 compounds, 21% hits;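 active = CYP2C19 inhibition above a set limit at 5 µM in the primary screen, cut at about 50% in these data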
CYP2C9 act: CYP2C9 (human) activation; P11712; recombinant CYP2C9, luciferin-H conversion, luminescence; active compounds read high; factor 1 = untreated enzyme, 0 = blocked; activation factor at 5 µM; 96,000 compounds, 1.4% hits; AID 1024;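 active = activation factor of 2 or more for CYP2C9 at a 5 µM dose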
A number is an active result; i = inactive; nt = not tested or not shown.

SMILES	CYP2C19 act	Measles CPE	CYP2C9 inh	CYP2C19 inh	CYP2C9 act
CC1CN(O)C2CCc3nonc3C12O (stereo not drawn)	i	i	i	i	i
CC(O)(CS(=O)(=O)c1ccccc1)C(=O)Nc1ccc(C(F)(F)F)cc1 (stereo not drawn)	i	i	i	65	i
CC(C)CC1C(C#N)=C(N)Oc2c1c(=O)oc1ccccc21 (stereo not drawn)	i	i	77	i	i
CCC(=NCCCN(C)C)c1c(O)n(-c2ccc(OC)cc2)c(=O)[nH]c1=O	i	i	i	i	i
COc1ccc(C(C)=O)cc1CC(C(=O)c1ccccc1)N(C)C (stereo not drawn)	nt	i	nt	nt	nt
CN1CCN(c2nc([N+](=O)[O-])nn2C)CC1	nt	i	nt	nt	nt
CCCC1(CCC)C(=O)NC(=Nc2ccccc2)NC1=O	i	i	54	i	i
CCCCC1(CCCC)C(=O)NC(=Nc2cccc(C)c2)NC1=O	i	i	60	61	i
CCC(=O)OC1(c2cccc(C)c2)CC(C)N(C)CC1C (stereo not drawn)	i	i	i	i	i
COc1ccc(C=C2C(=O)N(C)C(=O)N(C)C2=O)cc1CSc1ccccn1	i	i	i	58	i
N#Cc1cc2c(nc1SCC(=O)Nc1cc(Cl)ccc1Cl)C1CCN2CC1	nt	i	nt	nt	nt
CN(C)C(=O)Oc1ccc(OCc2n(C)c3ccccc3[n+]2C)cc1	nt	i	nt	nt	nt
CCOC(=O)c1c(-n2c(C)cc(C=C3C(=O)NC(=S)NC3=O)c2C)sc2c1CCCC2	i	i	67	i	i
Nc1ccc(N2CCN(Cc3ccccc3Cl)CC2)c(Cl)c1	i	i	86	97	i
Clc1ccccc1CN1CCN(c2ccccc2)CC1	i	i	i	99	i
NCCc1c[nH]c2ccccc12	nt	i	nt	nt	nt
CC(C)N1C(=O)/C(=C/C=C/c2ccco2)C(=O)N(Cc2ccco2)C1=O	i	26	i	i	i
Clc1cccc(Cl)c1CN1CCN(c2ccccc2)CC1	i	i	i	95	i
Cc1ccc(C(O)(C(=O)NNC(=O)CN2CCN(C)CC2)c2ccc(C)cc2)cc1	nt	i	nt	nt	nt
CCCCn1c(O)c(C(C)=NCCc2ccccc2)c(=O)[nH]c1=O	i	i	69	i	i
O=P(NCc1ccccc1)(Oc1ccccc1)Oc1ccccc1	nt	i	nt	nt	nt
CCOc1ccc(C2C(C#N)=C(N)Oc3c2c(=O)oc2ccccc32)cc1 (stereo not drawn)	i	i	83	i	i
CCOP(=S)(OCC)SCC(=O)NC(C)(CC)C(=O)O (stereo not drawn)	i	i	84	i	i
CCc1cccc(C)c1NC(=S)N1CC2CC(C1)c1cccc(=O)n1C2 (stereo not drawn)	nt	i	nt	nt	nt
CCOc1cc(/C=C2/C(=O)NC(=O)N(c3ccc(CC)cc3)C2=O)ccc1OC(=O)c1cccs1	i	i	i	59	i
SMILES	CYP2C19 act	Measles CPE	CYP2C9 inh	CYP2C19 inh	CYP2C9 act
Cc1cc(C)c(C2=NOC(O)(C(F)(F)F)C2)c(=O)[nH]1 (stereo not drawn)	i	27	i	i	i
CC(C)CC(=O)NC(Oc1ccc(Cl)cc1)C(Cl)(Cl)Cl (stereo not drawn)	i	i	i	82	i
O=C1NC(=O)[C@]2(Cc3ccccc3N3CCN(c4ccccc4)CC32)C(=O)N1c1ccccc1 (stereo partly drawn)	i	i	91	63	i
CCCCn1c(O)c(C(CC)=NC(C)c2ccccc2)c(=O)[nH]c1=O (stereo not drawn)	i	i	91	71	i
CCCC(C)C1(CC)C(=O)NC(=Nc2ccc(F)cc2)NC1=O (stereo not drawn)	i	38	58	i	i
O=C1C2CCCN2C(c2ccccc2)N1c1ccccn1 (stereo not drawn)	i	i	i	i	i
CCOC(=O)[C@@]1(C#N)[C@@H]2C=CC(C(N)=O)=CN2[C@@H](C(N)=O)[C@@H]1c1cccc(Cl)c1	i	47	59	i	i
Cc1ccccc1-n1c(C)nc2sccc2c1=O	i	i	i	53	i
CCOC(=O)c1c(C)n(Cc2ccccc2)c2ccc(OCC(O)Cn3nc(C)cc3C)cc12 (stereo not drawn)	nt	i	nt	nt	nt
CC(C)n1cc(C(=O)N(CC(=O)NC2CCCC2)Cc2ccccc2)cn1	i	i	i	i	i
Cc1ccc(S(=O)(=O)Nc2cc(C(=O)N3CCC4(CC3)OCCO4)ccc2N2CCCCC2)cc1	i	i	63	54	i
COc1cc2c(cc1C=O)OCO2	nt	35	nt	nt	nt
CCOC(=O)C1C(=O)NC2(C)CC1c1cc(OC)ccc1O2 (stereo not drawn)	i	i	i	i	i
COCCOC(=O)c1c(C)n(C)c2ccc(OC(=O)N(C)C)cc12	i	i	54	i	i
COc1nc2ccccc2c(=O)n1-c1ccc(Cl)cc1	nt	i	nt	nt	nt
CC(c1ccccc1F)n1cc(C(=O)Nc2ccc3nc[nH]c3c2)nn1 (stereo not drawn)	i	i	i	i	i
CCOC(=O)C(O)(c1ccc(N(CC)C(=O)OC)cc1)C(F)(F)F (stereo not drawn)	i	i	69	64	i
CN1CCN(C(=O)COc2ccc3ccccc3c2Br)CC1	i	i	i	66	i
CCOC(=O)C(NC(=O)CCl)(Nc1ccc(C(O)(C(=O)OCC)C(F)(F)F)cc1)C(F)(F)F (stereo not drawn)	nt	i	nt	nt	nt
O=c1[nH]c(=S)n(Cc2ccc(F)cc2)c(O)c1C=NCc1cccnc1	i	i	i	66	i
O=c1[nH]c(=O)n(CCC2=CCCCC2)c(O)c1C=NCc1cccnc1	i	i	i	i	i
Cc1ccc(-n2nc(C)c3c2NC(=O)CSC3c2ccc3c(c2)OCO3)cc1 (stereo not drawn)	i	nt	i	i	i
CC(=NCC1CCCO1)c1c(O)n(-c2ccc(C)cc2)c(=O)[nH]c1=O (stereo not drawn)	i	i	i	i	i
COc1ccc(Br)cc1CN1CCN(C(=O)Cc2ccccc2)CC1	i	i	81	88	i
CC(N)Cc1c[nH]c2cc3c(cc12)OCCO3 (stereo not drawn)	i	i	i	i	i
SMILES	CYP2C19 act	Measles CPE	CYP2C9 inh	CYP2C19 inh	CYP2C9 act
O=C1NC(=O)[C@]2(Cc3ccccc3N3CCN(c4ccccc4)CC32)C(=O)N1Cc1ccccc1 (stereo partly drawn)	i	i	91	71	i
Cc1ccc(-n2c(/C=C/c3ccc4c(c3)OCO4)nc3ccccc3c2=O)cc1	nt	26	nt	nt	nt
NCC1(CC(=O)O)CCCCC1	nt	i	nt	nt	nt
CCCCN1C(=O)NC(=O)C2(Cc3ccccc3N3CCOCC32)C1=O (stereo not drawn)	i	i	67	70	i
CC1(C)CC2(CCO1)NCCN1C(=O)CSC12 (stereo not drawn)	i	i	i	i	i
Cc1ccccc1OCCN=Cc1c(O)n(C)c(=O)n(C)c1=O	i	i	i	64	i
C=CCn1c(O)c(C(CC)=NC(C)c2ccccc2)c(=O)[nH]c1=O (stereo not drawn)	i	i	63	66	i
COc1ccccc1CCNC1CCC(C)CC1 (stereo not drawn)	nt	i	nt	nt	nt
CCOC(=O)N(C)c1ccc(C(O)(C(=O)OCC)C(F)(F)F)cc1 (stereo not drawn)	i	i	70	61	i
OC12ONC(c3ccccn3)C1N1CCC2CC1 (stereo not drawn)	nt	i	nt	nt	nt
COc1ccc(OCC(=O)N2CCN(C(C)C)CC2)cc1	nt	i	nt	nt	nt

Bioassay records as filed in PubChem BioAssay.
